From PMC7862700, “An all-to-all approach to the identification of sequence-specific readers for epigenetic DNA modifications on cytosine”

Legend:
Assay in all cases: DAPPL (digital affinity profiling via proximity ligation, sequencing); 10 mM Tris-HCl pH 7.5, 50 mM NaCl, 1 mM DTT, 4% glycerol, room temperature, 30 min; GST-TFs on glutathione beads, 16-mer random dsDNA library, 0.1% formaldehyde crosslink after washing; high values mean tight binding
FEV = target: T1, FEV (Homo sapiens, UniProt Q99581 1-238); settings: protein: recombinant; tags: N-terminal GST; dsDNA, one strand shown
T1 sequence: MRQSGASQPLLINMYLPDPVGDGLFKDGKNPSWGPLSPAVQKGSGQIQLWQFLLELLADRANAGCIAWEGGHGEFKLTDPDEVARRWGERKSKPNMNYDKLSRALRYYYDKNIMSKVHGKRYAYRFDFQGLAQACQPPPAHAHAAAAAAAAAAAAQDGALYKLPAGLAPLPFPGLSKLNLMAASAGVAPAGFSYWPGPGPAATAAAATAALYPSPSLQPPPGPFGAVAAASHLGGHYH
How it was run: (§1)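 Yeast served to express human transcription factors as GST fusions, which were then captured on glutathione beads and labelled with DNA barcodes. Pooled with a tag-only sample, they were incubated with 200 nmole of a 16-mer random double-stranded DNA library for 30 min at room temperature in Tris/NaCl/DTT/glycerol buffer, washed, crosslinked with 0.1% formaldehyde, ligated by proximity, amplified by PCR and sequenced. Dividing each hexamer's read frequency for a factor by its frequency for the tag-only sample gives the binding signal.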

ETV5 = ETV5 (Homo sapiens, UniProt P41161 1-510); settings: protein: recombinant; tags: N-terminal GST; dsDNA, one strand shown
How it was run: as §1

HSF1 = HSF1 (Homo sapiens, UniProt Q00613 1-529); settings: protein: recombinant; tags: N-terminal GST; chain copies: 3; dsDNA, one strand shown
How it was run: as §1

SPIC = target: T2, SPIC (Homo sapiens, UniProt Q8N5J4 1-248); settings: protein: recombinant; tags: N-terminal GST; dsDNA, one strand shown
T2 sequence: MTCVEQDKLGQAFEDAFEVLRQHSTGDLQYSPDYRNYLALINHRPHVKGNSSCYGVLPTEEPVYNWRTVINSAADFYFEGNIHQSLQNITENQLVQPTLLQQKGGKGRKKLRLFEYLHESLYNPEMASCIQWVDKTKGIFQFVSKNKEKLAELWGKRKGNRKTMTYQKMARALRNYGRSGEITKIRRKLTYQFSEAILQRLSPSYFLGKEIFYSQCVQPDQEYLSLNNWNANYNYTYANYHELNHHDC
How it was run: as §1

ELF4 = ELF4 (Homo sapiens, UniProt Q99607 1-663); settings: protein: recombinant; tags: N-terminal GST; dsDNA, one strand shown
How it was run: as §1

ELK4 = target: T3, ELK4 (Homo sapiens, UniProt P28324-2 1-405); settings: protein: recombinant; tags: N-terminal GST; dsDNA, one strand shown
T3 sequence: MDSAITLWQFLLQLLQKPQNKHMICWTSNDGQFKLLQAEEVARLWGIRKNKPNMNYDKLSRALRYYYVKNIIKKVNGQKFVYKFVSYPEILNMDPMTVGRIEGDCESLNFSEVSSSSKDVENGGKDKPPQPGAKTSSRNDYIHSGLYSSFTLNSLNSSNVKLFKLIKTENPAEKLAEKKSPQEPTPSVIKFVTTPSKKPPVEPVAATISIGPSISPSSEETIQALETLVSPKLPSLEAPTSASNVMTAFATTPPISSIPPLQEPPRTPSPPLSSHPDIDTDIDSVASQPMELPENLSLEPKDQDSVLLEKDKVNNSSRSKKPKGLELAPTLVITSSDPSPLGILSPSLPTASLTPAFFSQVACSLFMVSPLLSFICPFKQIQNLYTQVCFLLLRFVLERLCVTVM
How it was run: as §1

ETV2 = target: T4, ETV2 (Homo sapiens, UniProt O00321 1-342); settings: protein: recombinant; tags: N-terminal GST; dsDNA, one strand shown
T4 sequence: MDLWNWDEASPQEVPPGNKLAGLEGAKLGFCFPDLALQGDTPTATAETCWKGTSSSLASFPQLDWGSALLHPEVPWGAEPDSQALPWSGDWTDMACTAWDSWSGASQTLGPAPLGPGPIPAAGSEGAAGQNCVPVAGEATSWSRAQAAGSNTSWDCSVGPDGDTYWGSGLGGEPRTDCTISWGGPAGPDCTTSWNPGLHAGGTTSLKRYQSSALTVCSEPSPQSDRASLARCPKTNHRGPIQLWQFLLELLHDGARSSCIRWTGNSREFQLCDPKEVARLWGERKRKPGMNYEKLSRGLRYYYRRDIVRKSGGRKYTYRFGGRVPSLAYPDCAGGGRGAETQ
How it was run: as §1

ELF3 = target: T5, ELF3 (Homo sapiens, UniProt P78545 1-371); settings: protein: recombinant; tags: N-terminal GST; dsDNA, one strand shown
T5 sequence: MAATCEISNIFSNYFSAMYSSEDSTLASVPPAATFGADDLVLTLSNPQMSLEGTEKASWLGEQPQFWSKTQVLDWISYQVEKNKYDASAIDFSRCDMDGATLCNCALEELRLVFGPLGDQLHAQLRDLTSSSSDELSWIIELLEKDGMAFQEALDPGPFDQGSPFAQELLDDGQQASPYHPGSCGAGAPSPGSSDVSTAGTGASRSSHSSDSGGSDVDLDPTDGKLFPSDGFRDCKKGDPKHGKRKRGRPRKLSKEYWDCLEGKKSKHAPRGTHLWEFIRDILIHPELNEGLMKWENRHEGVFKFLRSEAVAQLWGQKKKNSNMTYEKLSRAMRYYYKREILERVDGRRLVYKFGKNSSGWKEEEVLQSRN
How it was run: as §1

CRX = CRX (Homo sapiens, UniProt O43186 1-299); settings: protein: recombinant; tags: N-terminal GST; dsDNA, one strand shown
How it was run: as §1

ETV1 = ETV1 (Homo sapiens, UniProt P50549 1-477); settings: protein: recombinant; tags: N-terminal GST; dsDNA, one strand shown
How it was run: as §1

Chain of ELF4 (Q99607 whole entry): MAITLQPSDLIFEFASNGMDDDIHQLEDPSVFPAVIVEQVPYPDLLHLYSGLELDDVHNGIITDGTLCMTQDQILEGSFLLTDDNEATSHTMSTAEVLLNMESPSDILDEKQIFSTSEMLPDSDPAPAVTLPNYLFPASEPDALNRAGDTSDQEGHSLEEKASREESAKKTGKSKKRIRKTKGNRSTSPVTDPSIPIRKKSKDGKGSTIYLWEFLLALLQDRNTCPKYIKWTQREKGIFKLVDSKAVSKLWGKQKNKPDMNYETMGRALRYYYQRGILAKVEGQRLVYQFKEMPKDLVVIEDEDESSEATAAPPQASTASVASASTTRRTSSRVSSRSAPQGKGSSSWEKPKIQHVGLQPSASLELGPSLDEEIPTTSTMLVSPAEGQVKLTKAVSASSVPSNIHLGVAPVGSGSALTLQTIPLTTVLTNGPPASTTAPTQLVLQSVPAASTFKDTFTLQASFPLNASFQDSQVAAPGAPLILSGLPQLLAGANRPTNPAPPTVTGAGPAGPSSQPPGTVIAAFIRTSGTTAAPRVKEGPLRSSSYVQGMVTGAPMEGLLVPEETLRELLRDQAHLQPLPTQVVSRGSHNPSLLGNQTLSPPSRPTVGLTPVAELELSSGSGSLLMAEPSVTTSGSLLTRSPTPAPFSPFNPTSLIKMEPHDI
Chain of CRX (O43186 whole entry): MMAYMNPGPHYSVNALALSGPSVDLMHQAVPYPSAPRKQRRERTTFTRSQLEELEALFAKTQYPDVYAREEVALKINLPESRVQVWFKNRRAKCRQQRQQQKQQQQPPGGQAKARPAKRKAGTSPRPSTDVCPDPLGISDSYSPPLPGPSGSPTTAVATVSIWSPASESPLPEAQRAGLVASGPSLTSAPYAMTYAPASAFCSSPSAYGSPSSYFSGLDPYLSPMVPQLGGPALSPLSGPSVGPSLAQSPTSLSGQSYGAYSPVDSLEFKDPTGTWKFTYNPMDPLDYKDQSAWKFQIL
Chain of ETV1 (P50549 whole entry): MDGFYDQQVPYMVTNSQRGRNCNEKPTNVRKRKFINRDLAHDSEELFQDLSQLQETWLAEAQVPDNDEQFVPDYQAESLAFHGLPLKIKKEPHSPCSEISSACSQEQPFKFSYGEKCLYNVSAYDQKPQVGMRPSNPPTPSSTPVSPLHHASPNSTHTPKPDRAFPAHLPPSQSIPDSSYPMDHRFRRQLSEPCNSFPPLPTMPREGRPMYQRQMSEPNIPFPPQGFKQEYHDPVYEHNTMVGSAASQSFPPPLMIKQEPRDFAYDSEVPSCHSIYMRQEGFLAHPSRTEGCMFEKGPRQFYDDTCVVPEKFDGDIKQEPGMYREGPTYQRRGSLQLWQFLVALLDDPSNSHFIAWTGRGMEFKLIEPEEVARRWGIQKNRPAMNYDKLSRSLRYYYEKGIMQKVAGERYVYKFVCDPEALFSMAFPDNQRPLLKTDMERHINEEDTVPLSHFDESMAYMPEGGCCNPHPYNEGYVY
Chain of HSF1 (Q00613 whole entry): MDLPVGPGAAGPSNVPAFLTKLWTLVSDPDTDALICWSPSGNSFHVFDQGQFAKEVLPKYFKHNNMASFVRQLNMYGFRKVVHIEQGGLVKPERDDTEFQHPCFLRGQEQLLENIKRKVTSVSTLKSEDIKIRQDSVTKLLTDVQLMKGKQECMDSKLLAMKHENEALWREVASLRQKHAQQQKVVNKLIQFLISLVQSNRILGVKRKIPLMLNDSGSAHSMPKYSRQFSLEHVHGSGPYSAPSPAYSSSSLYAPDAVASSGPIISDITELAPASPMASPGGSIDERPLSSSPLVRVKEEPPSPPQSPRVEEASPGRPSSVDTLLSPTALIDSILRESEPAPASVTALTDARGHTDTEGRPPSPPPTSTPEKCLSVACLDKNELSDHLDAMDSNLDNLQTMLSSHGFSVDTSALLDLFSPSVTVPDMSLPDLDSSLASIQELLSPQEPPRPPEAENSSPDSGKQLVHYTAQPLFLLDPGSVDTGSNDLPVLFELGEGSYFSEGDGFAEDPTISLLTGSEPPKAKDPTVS
Chain of ETV5 (P41161 whole entry): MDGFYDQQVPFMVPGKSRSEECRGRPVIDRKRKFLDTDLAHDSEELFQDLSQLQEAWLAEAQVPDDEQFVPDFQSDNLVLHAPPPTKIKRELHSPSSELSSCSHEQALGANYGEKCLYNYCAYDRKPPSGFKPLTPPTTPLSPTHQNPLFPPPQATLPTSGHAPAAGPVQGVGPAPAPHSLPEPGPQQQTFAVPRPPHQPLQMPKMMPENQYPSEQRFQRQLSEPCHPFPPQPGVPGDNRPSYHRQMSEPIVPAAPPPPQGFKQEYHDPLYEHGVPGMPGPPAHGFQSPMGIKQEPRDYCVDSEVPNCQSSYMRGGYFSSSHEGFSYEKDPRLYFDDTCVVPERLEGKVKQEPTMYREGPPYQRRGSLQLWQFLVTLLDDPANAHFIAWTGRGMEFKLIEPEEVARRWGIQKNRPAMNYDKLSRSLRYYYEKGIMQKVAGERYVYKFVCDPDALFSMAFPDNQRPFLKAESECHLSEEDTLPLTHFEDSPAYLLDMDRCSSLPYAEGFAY

Row | Sequence | binding signal (FEV) | binding signal (ETV5) | binding signal (HSF1) | binding signal (SPIC) | binding signal (ELF4) | binding signal (ELK4) | binding signal (ETV2) | binding signal (ELF3) | binding signal (CRX) | binding signal (ETV1)
1 | CTGCTG | 1.25 fold enrichment (6-mer frequency, TF over GST control) | 1.25 fold enrichment (6-mer frequency, TF over GST control) | 1.09 fold enrichment (6-mer frequency, TF over GST control) | 1.47 fold enrichment (6-mer frequency, TF over GST control) | 1.25 fold enrichment (6-mer frequency, TF over GST control) | 1.27 fold enrichment (6-mer frequency, TF over GST control) | 1.05 fold enrichment (6-mer frequency, TF over GST control) | 1.13 fold enrichment (6-mer frequency, TF over GST control) | 1.01 fold enrichment (6-mer frequency, TF over GST control) | 1.17 fold enrichment (6-mer frequency, TF over GST control)
2 | TAAAAG | 1.08 fold enrichment (6-mer frequency, TF over GST control) | 1.19 fold enrichment (6-mer frequency, TF over GST control) | 1.43 fold enrichment (6-mer frequency, TF over GST control) | 1.14 fold enrichment (6-mer frequency, TF over GST control) | 1.17 fold enrichment (6-mer frequency, TF over GST control) | 1.2 fold enrichment (6-mer frequency, TF over GST control) | 1.22 fold enrichment (6-mer frequency, TF over GST control) | 1.21 fold enrichment (6-mer frequency, TF over GST control) | 1.72 fold enrichment (6-mer frequency, TF over GST control) | 1.18 fold enrichment (6-mer frequency, TF over GST control)
3 | TTCGTC | 1.21 fold enrichment (6-mer frequency, TF over GST control) | 1.33 fold enrichment (6-mer frequency, TF over GST control) | 1.25 fold enrichment (6-mer frequency, TF over GST control) | 1.23 fold enrichment (6-mer frequency, TF over GST control) | 1.29 fold enrichment (6-mer frequency, TF over GST control) | 1.41 fold enrichment (6-mer frequency, TF over GST control) | 1.33 fold enrichment (6-mer frequency, TF over GST control) | 1.39 fold enrichment (6-mer frequency, TF over GST control) | 1.09 fold enrichment (6-mer frequency, TF over GST control) | 1.26 fold enrichment (6-mer frequency, TF over GST control)
4 | TTTTCC | 1.74 fold enrichment (6-mer frequency, TF over GST control) | 1.92 fold enrichment (6-mer frequency, TF over GST control) | 1.73 fold enrichment (6-mer frequency, TF over GST control) | 1.72 fold enrichment (6-mer frequency, TF over GST control) | 1.84 fold enrichment (6-mer frequency, TF over GST control) | 1.62 fold enrichment (6-mer frequency, TF over GST control) | 1.88 fold enrichment (6-mer frequency, TF over GST control) | 1.89 fold enrichment (6-mer frequency, TF over GST control) | 1.44 fold enrichment (6-mer frequency, TF over GST control) | 1.65 fold enrichment (6-mer frequency, TF over GST control)
5 | TAAGAT | 1.15 fold enrichment (6-mer frequency, TF over GST control) | 1.13 fold enrichment (6-mer frequency, TF over GST control) | 1.76 fold enrichment (6-mer frequency, TF over GST control) | 1.25 fold enrichment (6-mer frequency, TF over GST control) | 1.21 fold enrichment (6-mer frequency, TF over GST control) | 1.29 fold enrichment (6-mer frequency, TF over GST control) | 1.31 fold enrichment (6-mer frequency, TF over GST control) | 1.3 fold enrichment (6-mer frequency, TF over GST control) | 2.49 fold enrichment (6-mer frequency, TF over GST control) | 1.28 fold enrichment (6-mer frequency, TF over GST control)
6 | TAGCTC | 1.19 fold enrichment (6-mer frequency, TF over GST control) | 1.25 fold enrichment (6-mer frequency, TF over GST control) | 1.24 fold enrichment (6-mer frequency, TF over GST control) | 1.19 fold enrichment (6-mer frequency, TF over GST control) | 1.22 fold enrichment (6-mer frequency, TF over GST control) | 1.26 fold enrichment (6-mer frequency, TF over GST control) | 1.37 fold enrichment (6-mer frequency, TF over GST control) | 1.17 fold enrichment (6-mer frequency, TF over GST control) | 1.46 fold enrichment (6-mer frequency, TF over GST control) | 1.21 fold enrichment (6-mer frequency, TF over GST control)
7 | TTCTTC | 1.66 fold enrichment (6-mer frequency, TF over GST control) | 1.87 fold enrichment (6-mer frequency, TF over GST control) | 2.07 fold enrichment (6-mer frequency, TF over GST control) | 1.74 fold enrichment (6-mer frequency, TF over GST control) | 1.81 fold enrichment (6-mer frequency, TF over GST control) | 1.69 fold enrichment (6-mer frequency, TF over GST control) | 1.83 fold enrichment (6-mer frequency, TF over GST control) | 1.74 fold enrichment (6-mer frequency, TF over GST control) | 1.44 fold enrichment (6-mer frequency, TF over GST control) | 1.9 fold enrichment (6-mer frequency, TF over GST control)
8 | GCCTTC | 1.57 fold enrichment (6-mer frequency, TF over GST control) | 1.56 fold enrichment (6-mer frequency, TF over GST control) | 1.49 fold enrichment (6-mer frequency, TF over GST control) | 1.71 fold enrichment (6-mer frequency, TF over GST control) | 1.6 fold enrichment (6-mer frequency, TF over GST control) | 1.64 fold enrichment (6-mer frequency, TF over GST control) | 1.63 fold enrichment (6-mer frequency, TF over GST control) | 1.41 fold enrichment (6-mer frequency, TF over GST control) | 1.2 fold enrichment (6-mer frequency, TF over GST control) | 1.66 fold enrichment (6-mer frequency, TF over GST control)
